Test results: the supplement of paper PMC10849652
Of roughly 7,900 targets only a part is listed; those with a hit were picked by preference. About 0.6% of all pairs of compound and target were hits.

Key:
Experiment in all cases: log2 fold change, soluble protein after heating vs DMSO (PISA); higher = thermal stabilisation; K562 cells, 10 uM, 30 min; active = over 0.2 and 3.5 SD of the protein, either way, in both replicates (recomputed)
[1] = compound: Cc1ccc(NC(=O)c2ccc(CN3CC[C@H](N(C)C)C3)c(C(F)(F)F)c2)cc1Nc1nccc(-c2cncnc2)n1 [bafetinib]
Method in brief: (§1)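 Quantification of soluble protein used TMTpro 16plex LC-MS/MS, with channel sums equalised. Samples were the supernatant after 21,000xg for 90 min of pooled aliquots from K562 cells (2×10^6 cells/mL) treated with 10 μM compound for 30 min, heated for 3 min over 48°C-58°C, and extracted in PBS with 0.5% NP-40 at 4°C. Values, from duplicates, describe thermal stability against control samples on a log2 fold-change scale.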

[2] = compound: Cc1cccc(CC(=O)N2CCc3c2ccc(-c2cn(C)c4ncnc(N)c24)c3F)n1
Method in brief: as §1

[3] = compound: Cc1cn(-c2cc(NC(=O)c3ccc(C)c(Nc4nccc(-c5cccnc5)n4)c3)cc(C(F)(F)F)c2)cn1 [nilotinib]
Method in brief: as §1

[4] = compound: Cc1nc(Nc2n[nH]c3c2CN(C(=O)N[C@H](CN(C)C)c2ccccc2)C3(C)C)c2sccc2n1
Method in brief: as §1

[5] = compound: Cc1nc(Nc2ncc(C(=O)Nc3c(C)cccc3Cl)s2)cc(N2CCN(CCO)CC2)n1 [dasatinib]
Method in brief: as §1

[6] = compound: Cc1ncc(-c2ccnc(Nc3ccc(S(C)(=O)=O)cc3)n2)n1C(C)C
Method in brief: as §1

[7] = compound: Cn1cc(-c2ccc3c(c2)CCN3C(=O)Cc2cccc(C(F)(F)F)c2)c2c(N)ncnc21
Method in brief: as §1

[8] = compound: Cn1cc(-c2ccc3nnc(C(F)(F)c4ccc5ncccc5c4)n3n2)cn1
Method in brief: as §1

[9] = compound: Cn1cncc1[C@@](N)(c1ccc(Cl)cc1)c1ccc2c(c1)c(-c1cccc(Cl)c1)cc(=O)n2C [tipifarnib]
Method in brief: as §1

[10] = compound: FC(F)(F)c1ccc(/C=C/c2nc(COc3ccc(CCCCn4ccnn4)cc3)co2)cc1 [mubritinib]
Method in brief: as §1

[11] = compound: NC(=O)Nc1cc(-c2cccc(F)c2)sc1C(=O)N[C@H]1CCCNC1
Method in brief: as §1

[12] = compound: NC(=O)c1cnc(N[C@@H]2CCCC[C@@H]2N)nc1Nc1cccc(-n2nccn2)c1
Method in brief: as §1

[13] = compound: NC1(c2ccc(-c3nc4ccn5c(=O)[nH]nc5c4cc3-c3ccccc3)cc2)CCC1
Method in brief: as §1

[14] = compound: NCC(=O)Nc1ccc(-n2nc(C(F)(F)F)cc2-c2ccc3c(ccc4ccccc43)c2)cc1
Method in brief: as §1

[15] = compound: Nc1ccccc1NC(=O)c1ccc(CNC(=O)OCc2cccnc2)cc1 [entinostat]
Method in brief: as §1

[16] = compound: O=C(CCCCCCC(=O)Nc1ccccc1)NO [vorinostat]
Method in brief: as §1

[17] = compound: O=C(CCCCCCNC(=O)c1cnc(N(c2ccccc2)c2ccccc2Cl)nc1)NO [citarinostat]
Method in brief: as §1

[18] = compound: O=C(O)c1ccc2c(c1)nc(Nc1cccc(Cl)c1)c1ccncc12 [silmitasertib]
Method in brief: as §1

[19] = compound: O=C1NC(=O)C(c2cnc3ccccn23)=C1c1cn2c3c(cc(F)cc13)CN(C(=O)N1CCCCC1)CC2
Method in brief: as §1

[20] = compound: c1cc(OCCN2CCCCC2)cc(-c2n[nH]c3ccc(-c4nnc[nH]4)cc23)c1
Method in brief: as §1

Measured: log2 fold change

ALDH1B1 (UniProt P30837)
UniProt P30837, sequence (P30837 whole entry, looked up): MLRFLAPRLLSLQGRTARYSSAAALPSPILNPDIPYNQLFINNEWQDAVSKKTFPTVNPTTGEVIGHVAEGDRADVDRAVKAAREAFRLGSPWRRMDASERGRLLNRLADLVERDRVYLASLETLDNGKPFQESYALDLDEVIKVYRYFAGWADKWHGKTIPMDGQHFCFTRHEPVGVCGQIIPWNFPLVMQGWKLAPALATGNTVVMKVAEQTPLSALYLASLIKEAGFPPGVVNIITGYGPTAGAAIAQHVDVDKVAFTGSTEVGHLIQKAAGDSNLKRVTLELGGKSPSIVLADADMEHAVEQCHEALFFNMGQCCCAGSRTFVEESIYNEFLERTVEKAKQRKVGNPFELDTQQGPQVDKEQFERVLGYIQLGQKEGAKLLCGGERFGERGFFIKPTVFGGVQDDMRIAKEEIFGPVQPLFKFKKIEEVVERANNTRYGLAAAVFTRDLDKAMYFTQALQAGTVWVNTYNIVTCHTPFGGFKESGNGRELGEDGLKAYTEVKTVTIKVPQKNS
inactive: [1] 0.03 | [2] -0.018 | [3] 0.003 | [4] 0.014 | [5] -0.113 | [6] 0.131 | [7] 0.022 | [8] 0.034 | [9] -0.018 | [10] 0.059 | [11] 0 | [12] -0.039 | [13] -0.065 | [14] -0.054 | [15] -0.019 | [17] 0.051 | [18] -0.037 | [19] -0.015 | [20] 0.058
active: [16] 0.281

ARL1 (UniProt P40616)
UniProt P40616, sequence (P40616 whole entry, looked up): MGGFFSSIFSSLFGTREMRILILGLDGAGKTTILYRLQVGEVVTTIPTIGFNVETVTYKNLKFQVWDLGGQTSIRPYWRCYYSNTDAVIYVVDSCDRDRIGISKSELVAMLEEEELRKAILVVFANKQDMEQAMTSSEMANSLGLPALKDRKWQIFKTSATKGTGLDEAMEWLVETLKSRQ
inactive: [1] 0.114 | [2] 0.205 | [3] -0.174 | [4] -0.017 | [5] -0.131 | [6] 0.096 | [7] 0.055 | [8] 0.019 | [9] -0.123 | [10] -0.046 | [11] 0.142 | [12] 0.055 | [13] -0.173 | [14] -0.019 | [15] 0.031 | [16] 0.149 | [17] 0.161 | [18] 0.006 | [19] 0.04 | [20] 0.007

APLP2 (UniProt Q06481)
UniProt Q06481, sequence (Q06481 whole entry, looked up): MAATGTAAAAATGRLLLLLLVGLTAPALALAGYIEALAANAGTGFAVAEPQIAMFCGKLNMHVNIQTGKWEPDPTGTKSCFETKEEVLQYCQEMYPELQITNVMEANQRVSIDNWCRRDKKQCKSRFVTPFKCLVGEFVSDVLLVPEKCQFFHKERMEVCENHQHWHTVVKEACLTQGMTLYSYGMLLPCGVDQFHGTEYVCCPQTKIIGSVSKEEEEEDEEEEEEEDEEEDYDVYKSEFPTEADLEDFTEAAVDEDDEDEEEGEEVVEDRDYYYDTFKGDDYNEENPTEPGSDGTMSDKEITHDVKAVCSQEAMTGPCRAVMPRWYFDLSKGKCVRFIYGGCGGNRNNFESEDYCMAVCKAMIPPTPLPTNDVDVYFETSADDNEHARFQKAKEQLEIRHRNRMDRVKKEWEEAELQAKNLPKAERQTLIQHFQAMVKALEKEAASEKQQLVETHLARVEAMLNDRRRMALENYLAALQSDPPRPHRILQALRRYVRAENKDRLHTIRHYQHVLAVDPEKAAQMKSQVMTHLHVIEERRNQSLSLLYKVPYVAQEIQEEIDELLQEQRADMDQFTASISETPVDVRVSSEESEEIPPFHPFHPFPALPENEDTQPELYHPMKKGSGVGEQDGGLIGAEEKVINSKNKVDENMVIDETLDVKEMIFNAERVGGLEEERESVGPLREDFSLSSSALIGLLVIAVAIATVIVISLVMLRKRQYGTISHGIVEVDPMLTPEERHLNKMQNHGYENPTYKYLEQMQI
inactive: [1] 0.054 | [2] -0.063 | [3] 0.156 | [4] -0.144 | [5] 0.118 | [6] 0.052 | [7] -0.007 | [8] -0.164 | [9] -0.01 | [10] -0.011 | [11] -0.13 | [12] -0.021 | [13] 0.036 | [14] 0.054 | [15] -0.063 | [16] -0.035 | [17] 0.02 | [18] 0 | [19] 0.074 | [20] 0.046

ATP6V1H (UniProt Q9UI12)
UniProt Q9UI12, sequence (Q9UI12 whole entry, looked up): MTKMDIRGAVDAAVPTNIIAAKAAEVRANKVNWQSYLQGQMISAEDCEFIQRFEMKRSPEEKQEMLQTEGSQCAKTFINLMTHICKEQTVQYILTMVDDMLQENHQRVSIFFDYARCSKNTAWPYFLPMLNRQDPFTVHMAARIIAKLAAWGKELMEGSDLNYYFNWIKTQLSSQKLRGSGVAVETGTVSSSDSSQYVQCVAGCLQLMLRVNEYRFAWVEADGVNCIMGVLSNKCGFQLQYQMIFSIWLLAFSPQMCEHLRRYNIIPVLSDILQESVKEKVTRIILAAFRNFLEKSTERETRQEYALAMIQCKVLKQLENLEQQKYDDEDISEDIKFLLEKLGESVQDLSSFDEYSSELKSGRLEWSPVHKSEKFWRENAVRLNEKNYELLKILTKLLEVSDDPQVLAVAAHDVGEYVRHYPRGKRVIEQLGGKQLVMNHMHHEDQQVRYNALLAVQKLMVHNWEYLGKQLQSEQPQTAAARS
inactive: [1] -0.057 | [2] 0.037 | [3] -0.015 | [4] -0.016 | [5] -0.029 | [6] 0.049 | [7] 0.025 | [8] -0.013 | [9] -0.01 | [10] 0.098 | [11] 0 | [12] -0.141 | [13] -0.201 | [14] -0.094 | [15] 0.046 | [16] 0.032 | [17] 0.031 | [18] 0.005 | [19] 0.025 | [20] -0.062

ACAD9 (UniProt Q9H845)
inactive: [1] -0.061 | [2] -0.022 | [3] 0 | [4] 0.021 | [5] 0.125 | [6] -0.023 | [7] 0.047 | [8] 0.014 | [9] 0.055 | [10] 0.067 | [11] -0.009 | [12] -0.051 | [13] -0.036 | [14] -0.012 | [15] -0.021 | [16] 0.033 | [17] 0.035 | [18] 0.021 | [19] -0.016 | [20] 0.007

ATP6V0A2 (UniProt Q9Y487)
UniProt Q9Y487, sequence (Q9Y487 whole entry, looked up): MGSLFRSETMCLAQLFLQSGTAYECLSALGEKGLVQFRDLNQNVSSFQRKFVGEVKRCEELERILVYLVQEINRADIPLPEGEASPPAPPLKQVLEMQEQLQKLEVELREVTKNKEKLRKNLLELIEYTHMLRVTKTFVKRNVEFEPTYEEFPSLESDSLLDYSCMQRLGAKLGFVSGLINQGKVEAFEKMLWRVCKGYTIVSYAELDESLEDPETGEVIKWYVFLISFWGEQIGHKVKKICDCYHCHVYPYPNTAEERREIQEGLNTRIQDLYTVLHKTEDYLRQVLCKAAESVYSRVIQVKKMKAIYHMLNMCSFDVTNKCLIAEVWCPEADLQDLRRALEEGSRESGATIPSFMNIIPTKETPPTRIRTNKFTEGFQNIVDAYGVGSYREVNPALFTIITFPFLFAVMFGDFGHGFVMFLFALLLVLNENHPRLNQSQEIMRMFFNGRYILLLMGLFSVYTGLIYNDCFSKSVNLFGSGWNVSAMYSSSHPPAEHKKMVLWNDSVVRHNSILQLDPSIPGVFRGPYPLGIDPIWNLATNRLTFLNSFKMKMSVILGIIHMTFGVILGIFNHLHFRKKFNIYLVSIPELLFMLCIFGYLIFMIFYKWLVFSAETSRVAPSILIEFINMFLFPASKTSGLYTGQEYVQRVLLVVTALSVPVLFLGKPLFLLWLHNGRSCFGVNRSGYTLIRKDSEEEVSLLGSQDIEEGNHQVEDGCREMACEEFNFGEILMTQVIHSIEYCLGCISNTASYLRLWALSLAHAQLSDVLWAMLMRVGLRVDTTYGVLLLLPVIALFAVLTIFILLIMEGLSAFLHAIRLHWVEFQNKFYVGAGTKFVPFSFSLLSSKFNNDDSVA
inactive: [1] -0.041 | [2] 0.007 | [3] 0.035 | [4] 0.006 | [5] -0.006 | [6] -0.077 | [7] -0.019 | [8] 0.027 | [9] 0.008 | [10] -0.019 | [11] -0.002 | [12] -0.072 | [13] -0.143 | [14] -0.024 | [15] 0.021 | [16] 0 | [17] 0.036 | [18] 0.079 | [19] 0.061 | [20] -0.043

ATAD3A isoform 2 (UniProt Q9NVI7)
inactive: [1] -0.104 | [2] 0.035 | [3] -0.141 | [4] -0.053 | [5] -0.094 | [6] 0 | [7] -0.082 | [8] -0.101 | [9] 0.097 | [10] -0.215 | [11] 0.011 | [12] -0.088 | [13] -0.128 | [14] -0.088 | [15] 0.053 | [16] 0.123 | [17] 0.076 | [18] 0.051 | [19] 0.12 | [20] -0.127

BMP2K (UniProt Q9NSY1)
UniProt Q9NSY1, sequence (Q9NSY1 whole entry, looked up): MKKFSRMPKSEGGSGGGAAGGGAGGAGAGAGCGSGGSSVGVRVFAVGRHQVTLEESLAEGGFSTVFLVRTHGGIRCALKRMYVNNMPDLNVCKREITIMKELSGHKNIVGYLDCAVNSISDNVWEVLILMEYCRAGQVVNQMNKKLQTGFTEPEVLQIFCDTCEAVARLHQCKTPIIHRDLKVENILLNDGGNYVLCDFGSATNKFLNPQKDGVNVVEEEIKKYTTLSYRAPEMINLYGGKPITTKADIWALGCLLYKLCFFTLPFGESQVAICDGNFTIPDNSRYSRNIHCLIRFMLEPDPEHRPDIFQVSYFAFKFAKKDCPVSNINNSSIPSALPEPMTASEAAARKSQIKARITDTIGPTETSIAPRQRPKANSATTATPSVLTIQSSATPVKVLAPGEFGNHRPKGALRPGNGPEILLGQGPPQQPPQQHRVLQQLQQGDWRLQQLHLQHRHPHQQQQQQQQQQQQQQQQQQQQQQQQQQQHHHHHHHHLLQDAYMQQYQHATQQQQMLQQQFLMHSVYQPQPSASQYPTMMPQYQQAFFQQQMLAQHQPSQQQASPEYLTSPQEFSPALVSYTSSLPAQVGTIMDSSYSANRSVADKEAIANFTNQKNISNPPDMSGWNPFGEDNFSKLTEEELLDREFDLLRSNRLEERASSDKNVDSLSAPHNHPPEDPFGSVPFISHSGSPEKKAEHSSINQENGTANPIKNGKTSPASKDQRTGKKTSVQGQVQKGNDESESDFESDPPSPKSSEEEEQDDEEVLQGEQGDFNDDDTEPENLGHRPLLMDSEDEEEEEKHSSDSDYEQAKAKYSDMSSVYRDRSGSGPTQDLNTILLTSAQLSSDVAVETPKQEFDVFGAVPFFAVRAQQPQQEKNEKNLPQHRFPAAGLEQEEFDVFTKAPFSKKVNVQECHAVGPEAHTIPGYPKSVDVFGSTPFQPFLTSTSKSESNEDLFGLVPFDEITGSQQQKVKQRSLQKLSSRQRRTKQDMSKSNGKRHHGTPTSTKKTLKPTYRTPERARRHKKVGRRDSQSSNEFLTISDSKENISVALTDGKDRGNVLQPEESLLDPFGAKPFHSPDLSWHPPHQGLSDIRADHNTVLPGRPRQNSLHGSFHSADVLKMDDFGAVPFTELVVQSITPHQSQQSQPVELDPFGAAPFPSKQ
inactive: [1] 0.037 | [2] -0.107 | [3] -0.067 | [5] 0 | [6] 0.34 | [7] -0.016 | [8] -0.036 | [9] 0.016 | [10] -0.042 | [11] 0.297 | [12] 0.076 | [13] 0.035 | [14] -0.007 | [15] -0.037 | [16] -0.078 | [17] -0.053 | [18] 0.031 | [19] 0.291 | [20] 0.241
active: [4] 0.534

ARFGEF1 (UniProt Q9Y6D6)
inactive: [1] 0.052 | [2] 0.006 | [3] -0.024 | [4] 0.014 | [5] -0.026 | [6] 0.008 | [7] 0.005 | [8] 0.047 | [9] 0.009 | [10] -0.021 | [11] 0.028 | [12] 0.121 | [13] -0.023 | [14] 0.006 | [15] -0.044 | [16] 0.02 | [17] 0.009 | [18] 0.065 | [19] 0.023 | [20] 0.069

ATIC (UniProt P31939)
active: [10] 0.206
inactive: [1] 0.067 | [2] 0.058 | [3] 0.158 | [4] -0.033 | [5] 0.022 | [6] -0.006 | [7] 0.104 | [8] 0.048 | [9] -0.047 | [11] -0.023 | [12] 0.001 | [13] 0.03 | [14] -0.009 | [15] -0.019 | [16] -0.026 | [17] 0.01 | [18] -0.059 | [19] -0.066 | [20] 0.013

ATP23 (UniProt Q9Y6H3)
UniProt Q9Y6H3, sequence (Q9Y6H3 whole entry, looked up): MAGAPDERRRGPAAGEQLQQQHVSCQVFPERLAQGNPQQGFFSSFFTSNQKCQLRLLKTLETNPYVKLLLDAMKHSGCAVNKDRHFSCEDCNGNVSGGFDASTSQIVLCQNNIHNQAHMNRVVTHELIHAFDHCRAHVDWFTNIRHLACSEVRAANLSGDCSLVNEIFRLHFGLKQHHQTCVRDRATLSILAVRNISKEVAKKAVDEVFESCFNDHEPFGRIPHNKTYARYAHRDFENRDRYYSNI
inactive: [1] -0.1 | [2] -0.015 | [3] -0.092 | [4] 0.067 | [5] 0.041 | [6] -0.011 | [7] -0.097 | [8] 0.023 | [9] 0.081 | [10] 0.033 | [11] 0.014 | [12] 0.06 | [13] 0.002 | [14] -0.057 | [15] -0.012 | [16] 0.044 | [17] -0.012 | [18] -0.027 | [19] 0.02 | [20] -0.045

AGRN (UniProt O00468)
inactive: [1] 0.006 | [2] 0.001 | [3] -0.034 | [4] -0.035 | [5] 0.355 | [6] -0.086 | [7] 0.03 | [8] 0.162 | [9] 0.165 | [10] -0.079 | [11] 0.016 | [12] 0.053 | [13] 0.033 | [14] 0.02 | [15] 0.035 | [16] -0.126 | [17] 0.01 | [18] -0.073 | [19] 0.087 | [20] -0.238

BST2 (UniProt Q10589)
inactive: [1] 0.061 | [2] -0.009 | [3] 0.048 | [4] -0.059 | [5] -0.016 | [6] -0.096 | [7] -0.052 | [8] 0.029 | [9] 0.036 | [10] -0.015 | [11] 0.031 | [12] 0.02 | [13] 0.003 | [14] 0.132 | [15] 0.03 | [16] -0.026 | [17] -0.058 | [18] 0.009 | [19] 0.112 | [20] -0.092

ACSL3 (UniProt O95573)
UniProt O95573, sequence (O95573 whole entry, looked up): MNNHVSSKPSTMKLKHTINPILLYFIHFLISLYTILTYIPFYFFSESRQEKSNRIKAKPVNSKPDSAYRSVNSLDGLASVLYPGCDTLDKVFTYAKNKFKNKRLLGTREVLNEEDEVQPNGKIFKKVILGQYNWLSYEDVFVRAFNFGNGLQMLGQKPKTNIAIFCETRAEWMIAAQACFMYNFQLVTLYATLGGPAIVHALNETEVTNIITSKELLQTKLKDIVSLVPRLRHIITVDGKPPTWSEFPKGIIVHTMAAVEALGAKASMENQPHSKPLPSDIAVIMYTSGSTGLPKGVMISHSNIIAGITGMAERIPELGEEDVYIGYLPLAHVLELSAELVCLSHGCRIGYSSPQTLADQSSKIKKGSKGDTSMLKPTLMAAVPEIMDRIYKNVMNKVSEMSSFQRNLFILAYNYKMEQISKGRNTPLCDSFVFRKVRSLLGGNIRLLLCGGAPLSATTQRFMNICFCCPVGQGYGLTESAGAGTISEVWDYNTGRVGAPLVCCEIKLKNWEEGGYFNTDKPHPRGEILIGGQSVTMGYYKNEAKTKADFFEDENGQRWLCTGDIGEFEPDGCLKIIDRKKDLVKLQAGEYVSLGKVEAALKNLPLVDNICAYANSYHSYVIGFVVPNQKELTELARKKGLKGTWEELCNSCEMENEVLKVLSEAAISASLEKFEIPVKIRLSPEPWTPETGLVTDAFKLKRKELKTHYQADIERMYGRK
inactive: [1] -0.066 | [2] 0.042 | [3] -0.086 | [4] -0.048 | [5] -0.06 | [6] 0.011 | [7] 0.029 | [8] 0.075 | [9] -0.042 | [10] 0 | [11] 0.009 | [12] -0.041 | [13] -0.095 | [14] -0.042 | [15] 0.047 | [16] 0.049 | [17] 0.047 | [18] 0.074 | [19] -0.045 | [20] 0.028

BLVRB (UniProt P30043)
inactive: [1] 0.014 | [2] 0.05 | [3] 0.021 | [4] -0.109 | [5] -0.064 | [6] 0.029 | [7] 0.032 | [8] 0.074 | [9] -0.021 | [10] -0.097 | [11] 0.069 | [12] 0.006 | [13] -0.116 | [14] 0.018 | [15] 0.058 | [16] 0 | [17] 0.058 | [18] 0.01 | [19] 0.021 | [20] -0.035

ALG3 (UniProt Q92685)
inactive: [1] -0.047 | [2] 0.075 | [3] 0.002 | [4] 0.021 | [5] 0.031 | [6] 0.017 | [7] -0.065 | [8] 0.013 | [9] -0.062 | [10] 0.006 | [11] -0.039 | [12] -0.037 | [13] -0.006 | [14] 0.045 | [15] 0.172 | [16] -0.046 | [17] -0.051 | [18] 0.034 | [19] -0.055 | [20] -0.027
